The full ranking holds about 33,000 sequences; the median of “E-score (-0.5 to 0.5)” is about -0.035, and the highest 2% start at about 0.35. The full list was thinned out, with the highest values kept by preference.
target: T1, Pdr3 (UniProt P33200); assay: PBM E-score (8-mer binding enrichment) (E-score (-0.5 to 0.5)); higher = stronger / more preferred TF binding; conditions: protein concentration: 200 nM; construct: GST-full length
T1 sequence: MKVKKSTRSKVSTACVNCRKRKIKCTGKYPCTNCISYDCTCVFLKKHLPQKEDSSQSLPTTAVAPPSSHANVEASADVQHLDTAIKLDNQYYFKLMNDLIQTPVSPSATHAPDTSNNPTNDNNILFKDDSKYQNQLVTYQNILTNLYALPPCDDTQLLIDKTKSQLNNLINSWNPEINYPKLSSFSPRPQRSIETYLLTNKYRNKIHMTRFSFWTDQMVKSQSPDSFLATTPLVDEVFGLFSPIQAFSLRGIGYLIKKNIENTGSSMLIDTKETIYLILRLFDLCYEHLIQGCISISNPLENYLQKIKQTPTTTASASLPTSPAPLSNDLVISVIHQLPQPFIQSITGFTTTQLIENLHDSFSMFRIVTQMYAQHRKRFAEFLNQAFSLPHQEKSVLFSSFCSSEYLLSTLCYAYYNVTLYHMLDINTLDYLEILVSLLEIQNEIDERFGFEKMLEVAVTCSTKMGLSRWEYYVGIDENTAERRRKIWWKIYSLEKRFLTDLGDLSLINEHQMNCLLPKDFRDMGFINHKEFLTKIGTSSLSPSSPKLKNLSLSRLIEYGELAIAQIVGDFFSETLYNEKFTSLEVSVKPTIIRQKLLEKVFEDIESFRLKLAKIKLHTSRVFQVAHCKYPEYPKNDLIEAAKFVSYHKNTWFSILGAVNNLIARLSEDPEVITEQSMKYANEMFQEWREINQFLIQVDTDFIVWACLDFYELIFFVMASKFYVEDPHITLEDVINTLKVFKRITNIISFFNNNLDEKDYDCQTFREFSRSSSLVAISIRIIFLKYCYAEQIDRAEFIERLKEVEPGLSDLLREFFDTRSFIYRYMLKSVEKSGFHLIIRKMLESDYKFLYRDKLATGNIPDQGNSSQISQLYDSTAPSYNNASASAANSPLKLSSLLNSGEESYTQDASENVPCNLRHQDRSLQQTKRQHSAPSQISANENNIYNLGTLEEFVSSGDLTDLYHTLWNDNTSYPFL
Description: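 Universal 'all 10-mer' protein binding microarrays (Agilent AMADID 015681) probed with GST-tagged S. cerevisiae TFs (full-length or DBD) made by in vitro transcription/translation (PURExpress), about 100-200 nM. Bound TF was detected with fluorescent anti-GST. Each ungapped 8-mer (which stands for itself and its reverse complement) is scored by the PBM enrichment score (E-score), a modified Wilcoxon-Mann-Whitney statistic from -0.5 to +0.5, computed with the Universal PBM Analysis Suite. Scale: above 0.35 generally sequence-specific binding.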

Sequence	PBM E-score
CGGCTTGC	0.197
ACGGCCGA	0.293
CATCGGAG	0.0478
ACGTGGAG	-0.132
AACGGATG	0.283
ATGCCGCG	0.346
CGAAGAAC	0.119
CGCGGGCA	0.397
ACTGAGAA	-0.121
CCGCGCGC	0.332
CTACAAAG	-0.116
ACATTTAT	-0.248
ATCCTTGG	-0.0819
CTGCCGGA	0.32
ACGTCTCG	-0.0164
GTTCGGCA	0.054
GTCGGAGA	0.173
AGATCCCC	0.015
GAAAGCCC	0.201
ACTCCGCT	0.14
GCGATTCC	0.34
CGTGCAGA	-0.148
AGCTTCGA	-0.102
CGCTTAAC	0.0421
CGCTTCCA	-0.00125

Sequence	PBM E-score
CGGGCGGC	0.291
AAACCTAC	-0.103
TAAGGGTA	-0.262
GTCCGGAC	0.481
CCCTGAGA	-0.165
ACCTTTCT	-0.129
ATGTTTAC	-0.0373
CCACCCGG	0.359
CTTTCCAA	-0.0271
GGGAAGAA	-0.0436
CAGGATCC	0.0521
GTAACGTA	-0.165
ACATCCAC	-0.04
TCACGGCA	0.193
GGGCGTCA	0.0172
CAGCCGGC	0.324
GAATCACC	-0.027
ACTAGAAA	-0.213
CACTTAGA	-0.119
GGCCCCCC	-0.0393
TACGGCAA	-0.034
CGGCGGCA	0.226
CTACGGAA	0.407
AGTCCGCA	0.203
CGATTTCA	-0.0484

Sequence	PBM E-score
AGTCTGAT	-0.133
AGATTCAT	-0.0927
AGGAATCA	-0.0475
ATTAAGAG	-0.0729
GTTCCGAA	0.471
ACCTTTAA	-0.0915
AGAACGGA	0.316
CCTATGGA	-0.127
CGGAAATC	0.407
TCGGAAAA	0.4
TGAACGAA	-0.195
AAACGGAA	0.469
GCGGGTCC	0.243
AAACCCGA	0.243
CCTTTAGA	-0.22
AGTGCGGG	0.185
AAGAAATC	-0.104
AATCCCAT	-0.0271
CTCAGTAC	-0.183
GGAACGGA	0.431
GGCGGATA	0.287
CGCGGACA	0.361
AATCTTTC	0.13
CCGGACTA	0.333
AGCCGAGC	0.267

Sequence	PBM E-score
AGATAGGC	-0.16
AAGTTCCC	0.14
ACGGGCAC	0.025
AGAACGTA	-0.0336
ATCTCGGA	0.376
ATCCGGAG	0.433
ACCGCCGA	0.103
GCCGGAAC	0.476
CAGTTACC	-0.0312
AACAACAC	0.0662
AGCACAAA	0.12
CCGGGTCA	0.349
AAGCGAAA	-0.0467
GCGGAGCC	0.296
ATGTTCCA	0.0325
CCCGCCCG	0.372
CCCGGACA	0.362
ACGCCGAC	0.163
AGTCCGAG	0.281
ATTGTTCG	0.194
CCGCCGCA	0.202
GTCCGCAC	0.215
TATGTCAA	0.0343
ACGCCCAA	0.00636
ACATCCCC	0.245

Sequence	PBM E-score
TAGCCGGA	0.372
GAACCGGC	0.247
TCAACGGA	0.359
AACGGAGA	0.243
ATGGTCCG	0.387
CAACGGAA	0.47
ACGGAAGA	0.373
AAGTGAGG	-0.173
CCGGGCAC	0.364
CCGGGTTA	0.353
ACGGTAAA	0.0442
CCCCCCGG	0.132
CGGAACCG	0.482
AAATTCCC	0.144
TAAGCCCA	-0.113
CCTTCCTC	-0.201
GTCACGCA	-0.0717
TCGACCGA	0.0776
AAGCGCTT	0.21
AATAGGCG	0.313
GAGGAAAC	0.053
CAGTTCCC	0.342
AATTCCGC	0.397
GAATCTCC	0.225
ACTGGGCG	-0.018

Sequence	PBM E-score
AGGGTTCC	0.249
AGCGAGCA	-0.189
CGGGCCCA	0.0442
GCACGGGA	0.315
ACATGCGT	-0.265
TATCCGAA	0.307
TTATGGAA	0.0348
AGGCGGAC	0.211
ACGGAACA	0.477
CCCACCCA	0.073
ACGGAGCG	0.337
AAGGAAGT	0.0783
CGCGTCCG	0.272
ACTTCCCC	-0.132
ACCGGCCG	0.35
CAGTCTGC	-0.173
ATGCTCTA	-0.211
AGGGAACC	-0.00025
CCCGGCCG	0.357
CCCCGGCC	0.0967
GGGAAATA	0.0401
CAGGAACC	-0.124
ATGTCTAG	-0.064
ATCCGGCC	0.403
TGGAATAA	-0.00691

Sequence	PBM E-score
TATCCCGA	0.305
AGCTGTTG	-0.0549
CCGGTCCG	0.414
ACATGCTG	-0.158
ATTCCCCG	0.28
CAGGAAAC	-0.0475
CCGGGTTC	0.411
TAACGGAA	0.453
CGGGGTAA	0.267
TCTGGCAA	0.0125
CAAATGCG	0.0429
GCACGGCC	0.21
ACGGAACC	0.487
CCGGGAGC	0.306
ACTCCTGG	-0.134
CAAGGATC	-0.0745
ACGGAGTA	0.297
ATCCGCCG	0.387
CGGTCCGA	0.378
GACGGAGA	0.322
CTTCCTGA	0.0336
AGCCTCGG	0.156
ACGGTGCC	0.0198
CTTGCGGA	0.137
AACACAGT	-0.0579

Sequence	PBM E-score
TAGGAAGA	-0.204
TCAGTAAA	-0.00839
CCCGGGCC	0.397
ACAGAAGT	-0.285
GGGAGATA	0.0536
GGGATCCC	0.374
AGGAAGCG	0.0228
AAGATTGA	-0.131
AATCCGGA	0.455
CGCGGACG	0.342
ATCAGTCA	0.0413
TAGCATGA	-0.224
CCCGGACG	0.223
TCACGGGA	0.203
ACCCGGGA	0.448
AAACCCGC	0.258
GACCGGGC	0.0834
CCGGGATC	0.453
CACCGTCA	0.00596
ACACAGTC	-0.0508
TCGAGAAA	-0.197
CATCCCCA	-0.0591
GATCCGCA	0.319
CGGGTTCA	0.304
ACAGTTAC	-0.111

Sequence	PBM E-score
AGACGGAG	0.216
CGAGCTGA	0.143
CGGAAAAG	0.415
CTCAGAAC	-0.135
AGCCATCA	-0.0552
AGACGGAA	0.422
CTGTTCTC	-0.0802
ATCCCGAT	0.302
CCGGATCG	0.391
CTCCGGCA	0.34
CCCGGGGC	0.338
AGAACCGA	0.0498
CTTTCCGA	0.413
AATCGGAT	0.317
ACCCTCGG	0.156
AGCGCGGC	0.107
CGCTCGGA	0.359
GGCGGTTA	0.0539
ATCGGAAT	0.43
TATTCCCA	0.0626
AGTTCAAG	0.0398
AACCGGAA	0.435

Reference: the supplement of paper PMC3334620
